The source made the active and inactive calls. How the calls were made is not given here.
The molecules below were run against Pantothenate synthetase (Mycobacterium tuberculosis (strain ATCC 25618 / H37Rv)) (UniProt P9WIL5) (assay: Recombinant Mtb pantothenate synthetase (PanC) inhibitors, coupled enzyme, confirmatory (AID 375;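 further: 0% = full reaction with vehicle and 100% = no enzyme background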)). Settings: coupled enzyme assay; at 10 µM, hits give high values.
Sequence of Pantothenate synthetase (Mycobacterium tuberculosis (strain ATCC 25618 / H37Rv)) (P9WIL5 whole entry, looked up): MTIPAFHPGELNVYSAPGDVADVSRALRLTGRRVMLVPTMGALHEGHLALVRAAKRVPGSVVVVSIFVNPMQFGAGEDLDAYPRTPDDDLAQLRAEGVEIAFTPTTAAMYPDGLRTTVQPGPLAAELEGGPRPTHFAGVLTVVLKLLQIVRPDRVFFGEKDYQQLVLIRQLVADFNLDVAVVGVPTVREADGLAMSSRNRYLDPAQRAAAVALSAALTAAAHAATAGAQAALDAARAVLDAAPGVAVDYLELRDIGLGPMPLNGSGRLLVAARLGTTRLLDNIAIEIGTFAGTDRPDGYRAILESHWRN

| Structure (SMILES) | inhibition |
| --- | --- |
| Nc1nc(CSCc2ccccc2)nc(N2CCOCC2)n1 | 1% (inactive) |
| CC(=O)C1=C(C)OC(N)=C(C#N)C1c1ccncc1 (stereo not given) | 0% (inactive) |
| Cc1cc(C)c2c(=O)n(CC(=O)NCCCN3CCOCC3)sc2n1 | 1% (inactive) |
| O=C1CCCCCN1CSc1nc2ccccc2s1 | 0% (inactive) |
| CCN(CC)S(=O)(=O)c1ccc(N2CCCC2)c(C(=O)OCC(=O)/C(C#N)=C(\C)N)c1 | 6% (inactive) |
| CC1(C)C2CCC1(CS(=O)(=O)NCc1ccc(C(=O)O)cc1)C(=O)C2 (stereo not given) | 0% (inactive) |
| CCn1c(=O)cc(OCC(=O)Nc2cc(C)ccn2)c2ccccc21 | 0% (inactive) |
| COc1ccc(N2CCN(Cc3nc4c(c(=O)[nH]c(=O)n4C)n3CC(C)=O)CC2)cc1 | 0% (inactive) |
| CCCCN(CCCC)CCCNC(=O)CC1Oc2ccc(C)cc2NC1=O (stereo not given) | 3% (inactive) |
| COc1ccc(-c2noc(CCCC(=O)O)n2)cc1 | 8% (inactive) |
| CCc1nc2sc3c(c2c(=O)o1)CCCC3 | 0% (inactive) |
| NS(=O)(=O)c1cc2c(cc1Cl)NCNS2(=O)=O | 0% (inactive) |
| CCOC(=O)c1c(N)nn(C(=O)C(C)C)c1-c1ccccc1 | 0% (inactive) |
| CCN(C(=O)c1c(OC)cccc1OC)c1nnc(-c2cccnc2)s1 | 0% (inactive) |
| CCOC(=O)/C=C1\CC(=O)Nc2nonc2N1 | 4% (inactive) |
| CCCCN(c1ccccc1)S(=O)(=O)c1ccc2c(c1)CCN2C(=O)CCC(=O)O | 0% (inactive) |
| CCOC(=O)c1cnc(SCC)[nH]c1=O | 0% (inactive) |
| COC(=O)C1CCN(C(=O)CN2C(=O)NC(CCc3ccccc3)C2=O)CC1 (stereo not given) | 0% (inactive) |
| c1coc(CN2CN=C(Nc3nc4ccccc4s3)NC2)c1 | 0% (inactive) |
| COC(=O)Cc1c(C)nc2nc(-c3ccccc3)[nH]n2c1=O | 0% (inactive) |

| Structure (SMILES) | inhibition |
| --- | --- |
| CCCn1c2c(c(O)c(C(=O)Nc3ccc(C)cn3)c1=O)CCCC2 | 4% (inactive) |
| CC(C)Nc1ncnc2c1cnn2-c1ccccc1 | 0% (inactive) |
| CCc1nnc(NC(=O)CSc2nc(-c3ccc(OC)cc3)ns2)s1 | 0% (inactive) |
| CCOC(=O)C1CCN(C(=O)c2ccc(Cl)c(Cl)c2)CC1 | 8% (inactive) |
| COCCNC(=O)c1cc2c(-c3ccccc3F)nn(C)c2s1 | 8% (inactive) |
| Cn1c(-c2ccccc2)cnc1SCc1nc2ccccc2c(=O)[nH]1 | 7% (inactive) |
| Cc1ccc(CNC(=O)CSc2n[nH]c(N)n2)cc1 | 0% (inactive) |
| CCC(CC)C(=O)NCCc1cc2ccc(C)cc2[nH]c1=O | 0% (inactive) |
| O=C(CN1CCN(C(=O)c2ccccc2)CC1)Nc1ncc(Br)cc1Br | 0% (inactive) |
| COC(=O)c1ccc(C2NC(C(=O)O)CS2)cc1 (stereo not given) | 0% (inactive) |
| N#Cc1c(N)n(CCOC(=O)c2cccc(Br)c2)c2nc3ccccc3nc12 | 3% (inactive) |
| COCC(=O)n1nc(NCc2ccc(OC)cc2)nc1NCc1ccc(OC)cc1 | 0% (inactive) |
| CCN(CC)CCOC(=O)c1ccc(NC(=O)COc2cc(=O)n(CC)c3ccccc23)cc1 | 2% (inactive) |
| COc1ccc2nc(NC(=O)CSc3nnc(-c4ccoc4C)n3C)sc2c1 | 2% (inactive) |
| COc1cccc(-n2c(SCC(=O)Nc3cc(C)on3)nc3c([nH]c4ccccc43)c2=O)c1 | 2% (inactive) |
| COc1ccc(-c2nnc(SCC(=O)Nc3ccc(Cl)cc3)n2C)cc1 | 0% (inactive) |
| CCOC(=O)C(NC(C)=O)(Nc1ccc(S(=O)(=O)Nc2nccs2)cc1)C(F)(F)F (stereo not given) | 3% (inactive) |
| CN(C(=O)c1cc2sccc2n1C)C1CCCCC1 | 6% (inactive) |
| CN1C(=O)CC(C(=O)Nc2ccc(F)cc2)SC1=Nc1ccc2c(c1)OCO2 (stereo not given) | 0% (inactive) |
| O=C(COC(=O)c1cc(-c2ccco2)nc2ccccc12)NCc1ccc2c(c1)OCO2 | 0% (inactive) |

— PubChem BioAssay
